Activity calls are given as the source filed them. Unless noted, no rule for the calls is given here.
Columns and labels:
[1] = tested on: Wnt5a (protein binding on small-molecule microarray); experiment: small molecules binding Wnt5a protein – biophysical, small-molecule microarray, 635/667 nm fluorescence, primary screen (AID 1142); conditions: 635 nm fluorescence, higher = more signal;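 also: fluorescence read at 667 nm with signal to noise per printed feature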
[2] = ATP-based viability of Huh7 replicon cells – cell-based, CellTiter-Glo luminescence, basal, 48 h, cytotoxicity control for HCV replication inhibitor project, primary screen (AID 1143); conditions: higher = more signal, called active from +8 up or from −8 down;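 also: Huh7 hepatoma cells carrying a hepatitis C replication reporter with no stimulus; test concentration not given here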
[3] = Pseudomonas biofilm growth suppression – PAO1 strain, BacTiter-Glo luminescence, LB-PBS, primary screen (AID 1144); conditions: P. aeruginosa PAO1 biofilm, 12 h, higher = more signal
[4] = basal CRE-LacZ reporter activity in PC12 – cell-based, unstimulated, primary screen (AID 1145); conditions: no forskolin, luminescence, 4.5 h, higher = more signal, called active from +8 up or from −8 down
[5] = forskolin-driven CRE-LacZ activity in PC12 – cell-based, CRE-LacZ reporter, forskolin-stimulated, primary screen (AID 1146); conditions: luminescence, 4.5 h, higher = more signal, called active from +8 up or from −8 down;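 also: PC12 cells with 6xCRE LacZ reporter stimulated by forskolin 10 µM; beta-galactosidase reporter signal reflecting CREB driven transcription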
[6] = target: Streptavidin (Streptomyces avidinii) (UniProt P22629); experiment: compounds binding control protein streptavidin – biophysical, small-molecule microarray, 635/667 nm fluorescence, artefact control for SMM compound annotation, primary screen (AID 1147); conditions: higher = more signal;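 also: signal reflects streptavidin binding to arrayed compounds as a control protein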
Chain of Streptavidin (Streptomyces avidinii) (P22629 whole entry, looked up): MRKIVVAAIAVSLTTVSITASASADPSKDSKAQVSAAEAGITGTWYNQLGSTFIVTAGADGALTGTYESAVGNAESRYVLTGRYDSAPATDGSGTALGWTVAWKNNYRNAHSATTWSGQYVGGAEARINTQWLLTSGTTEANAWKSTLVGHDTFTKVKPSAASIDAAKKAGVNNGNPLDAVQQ

[7] = probe aInhba binding on compound microarray – biochemical, small-molecule microarray, 635/667 nm fluorescence, primary screen (AID 1148); conditions: higher = more signal;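 also: score merges 667nm spot fluorescence with signal-to-noise for antibody binding to printed compounds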
[8] = target: Torsin-1A (Homo sapiens) (UniProt O14656); experiment: TOR1A wild-type binding on microarray – cell lysate, small-molecule microarray, lysate, 635/667 nm, primary screen (AID 1149); conditions: COS7 hTOR1A-WT lysate, 635 nm fluorescence, higher = more signal
Chain of Torsin-1A (Homo sapiens) (O14656 whole entry, looked up): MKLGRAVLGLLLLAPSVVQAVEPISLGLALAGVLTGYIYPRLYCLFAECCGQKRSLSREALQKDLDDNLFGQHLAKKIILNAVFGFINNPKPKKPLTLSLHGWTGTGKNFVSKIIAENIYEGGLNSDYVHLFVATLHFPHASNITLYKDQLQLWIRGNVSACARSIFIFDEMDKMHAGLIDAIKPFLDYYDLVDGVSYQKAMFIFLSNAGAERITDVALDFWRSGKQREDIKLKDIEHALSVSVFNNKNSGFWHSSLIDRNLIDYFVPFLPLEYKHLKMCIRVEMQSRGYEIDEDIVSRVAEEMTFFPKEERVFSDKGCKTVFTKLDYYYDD

[9] = target: Torsin-1A (Homo sapiens) (UniProt O14656); experiment: torsin A mutant lysate binding on microarrays – cell lysate, small-molecule microarray, COS7 lysate, 635/667 nm fluorescence, primary screen (AID 1150); conditions: COS7 hTOR1A mutant lysate, 635 nm fluorescence, higher = more signal;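 also: score pools 667 nm emission and signal to noise measuring lysate protein binding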
[10] = tested on: Sonic hedgehog protein (Shh); experiment: Sonic hedgehog microarray binding compounds – biochemical, small-molecule microarray, 635/667 nm fluorescence, primary screen (AID 1151); conditions: 635 nm fluorescence, higher = more signal;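 also: Shh protein binding to compounds spotted on small-molecule microarray slides; score combines spot fluorescence intensity with signal-to-noise across triplicate slides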
[11] = optical density shifts of acrAB sulA E. coli – strain DRC41, OD650, 48 h, E. coli filamentation inducer project, primary screen (AID 1152); conditions: higher = more signal, called active from +8 up or from −8 down;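 also: E. coli MC1000 strain DRC41 lacking acrAB efflux pump and sulA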
[12] = probe aLefty1 binding on compound microarray – biochemical, small-molecule microarray, 635/667 nm fluorescence, primary screen (AID 1153); conditions: higher = more signal;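 also: score merges spot fluorescence with signal-to-noise ratio from the scanned slide images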
[13] = plasmodial surface anion channel blockers, osmotic lysis – cell-based, P. falciparum Indochina, OD700, 1 h, primary screen (AID 1154); conditions: P. falciparum Indochina infected RBC osmotic lysis, higher = more signal, called active from +8 up or from −8 down
[14] = plasmodial surface anion channel blockers, osmotic lysis – cell-based, P. falciparum Indochina, OD700, 2 h, primary screen (AID 1155);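 also: lysis reports solute entry through the parasite surface anion channel PSAC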; conditions: P. falciparum Indochina infected erythrocytes, higher = more signal, called active from +8 up or from −8 down
[15] = changes in parasitized red cell lysis, either direction – P. falciparum Indochina, OD700, 3 h, PSAC antagonist project, primary screen (AID 1156); conditions: P. falciparum-infected erythrocytes, osmotic lysis, higher = more signal, called active from +8 up or from −8 down
[16] = plasmodial surface anion channel blockers, osmotic lysis – cell-based, P. falciparum Indochina, OD700, 18 h, primary screen (AID 1157); conditions: P. falciparum Indochina infected erythrocytes, osmotic lysis OD700, 18 h; higher = more signal, called active from +8 up or from −8 down
[17] = S6 kinase pathway phospho-S6 level changes – cell-based, A549, cytoblot, luminescence, serum-stimulated, primary screen (AID 1158); conditions: 5 h, higher = more signal;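 also: serum-stimulated A549 lung adenocarcinoma cells; signal is phosphorylated S6 detected by cytoblot immunostaining with HRP secondary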
[18] = target: NADPH oxidase 2 (Homo sapiens) (UniProt P04839); experiment: compounds shifting NOX2 Amplex Red fluorescence – cell-based, HEK293-NOX2, PMA-stimulated, NOX inhibitor project, primary screen (AID 1159); conditions: 45 min, higher = more signal, called active from +8 up or from −8 down; also: test concentration not given here
Chain of NADPH oxidase 2 (Homo sapiens) (P04839 whole entry, looked up): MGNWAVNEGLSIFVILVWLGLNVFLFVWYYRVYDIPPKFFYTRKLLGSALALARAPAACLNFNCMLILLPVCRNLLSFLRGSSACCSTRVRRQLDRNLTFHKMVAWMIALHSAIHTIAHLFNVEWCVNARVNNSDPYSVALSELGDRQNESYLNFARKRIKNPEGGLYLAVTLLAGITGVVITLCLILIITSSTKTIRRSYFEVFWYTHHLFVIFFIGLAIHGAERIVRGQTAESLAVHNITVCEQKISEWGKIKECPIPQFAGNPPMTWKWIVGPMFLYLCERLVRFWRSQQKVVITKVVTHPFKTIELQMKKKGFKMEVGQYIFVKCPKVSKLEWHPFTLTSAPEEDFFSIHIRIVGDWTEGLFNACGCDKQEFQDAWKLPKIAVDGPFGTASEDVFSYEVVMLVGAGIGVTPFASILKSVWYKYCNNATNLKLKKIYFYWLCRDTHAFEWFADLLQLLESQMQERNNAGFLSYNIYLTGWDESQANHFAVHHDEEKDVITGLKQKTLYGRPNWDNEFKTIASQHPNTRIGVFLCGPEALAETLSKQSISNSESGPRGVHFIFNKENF

[19] = target: NADPH oxidase 4 (Homo sapiens) (UniProt Q9NPH5); experiment: compounds shifting NOX4 Amplex Red fluorescence – cell-based, HEK293-NOX4, tetracycline-induced, NOX inhibitor project, primary screen (AID 1160); conditions: HEK293-NOX4, Amplex Red H2O2 fluorescence, 45 min; higher = more signal, called active from +8 up or from −8 down
Chain of NADPH oxidase 4 (Homo sapiens) (Q9NPH5 whole entry, looked up): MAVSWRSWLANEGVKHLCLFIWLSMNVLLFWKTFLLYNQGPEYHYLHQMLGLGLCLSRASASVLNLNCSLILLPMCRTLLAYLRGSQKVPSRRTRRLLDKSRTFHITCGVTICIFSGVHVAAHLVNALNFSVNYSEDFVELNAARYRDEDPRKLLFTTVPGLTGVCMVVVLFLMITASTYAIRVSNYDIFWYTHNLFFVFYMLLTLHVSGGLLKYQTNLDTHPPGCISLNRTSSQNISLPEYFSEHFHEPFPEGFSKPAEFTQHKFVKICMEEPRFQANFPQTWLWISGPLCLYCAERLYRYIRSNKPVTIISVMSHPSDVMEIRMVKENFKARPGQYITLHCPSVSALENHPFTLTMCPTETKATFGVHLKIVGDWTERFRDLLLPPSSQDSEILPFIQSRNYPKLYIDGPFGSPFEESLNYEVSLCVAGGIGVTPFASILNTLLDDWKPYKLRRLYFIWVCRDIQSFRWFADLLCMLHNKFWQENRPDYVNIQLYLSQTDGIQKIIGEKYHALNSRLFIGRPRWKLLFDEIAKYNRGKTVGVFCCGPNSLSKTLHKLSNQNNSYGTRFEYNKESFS

[20] = target: NADPH oxidase 5 (Homo sapiens) (UniProt Q96PH1); experiment: compounds shifting NOX5 Amplex Red fluorescence – cell-based, HEK293-NOX5, NOX inhibitor project, primary screen (AID 1161); conditions: HEK293-NOX5, ionomycin, 45 min, higher = more signal
Chain of NADPH oxidase 5 (Homo sapiens) (Q96PH1 whole entry, looked up): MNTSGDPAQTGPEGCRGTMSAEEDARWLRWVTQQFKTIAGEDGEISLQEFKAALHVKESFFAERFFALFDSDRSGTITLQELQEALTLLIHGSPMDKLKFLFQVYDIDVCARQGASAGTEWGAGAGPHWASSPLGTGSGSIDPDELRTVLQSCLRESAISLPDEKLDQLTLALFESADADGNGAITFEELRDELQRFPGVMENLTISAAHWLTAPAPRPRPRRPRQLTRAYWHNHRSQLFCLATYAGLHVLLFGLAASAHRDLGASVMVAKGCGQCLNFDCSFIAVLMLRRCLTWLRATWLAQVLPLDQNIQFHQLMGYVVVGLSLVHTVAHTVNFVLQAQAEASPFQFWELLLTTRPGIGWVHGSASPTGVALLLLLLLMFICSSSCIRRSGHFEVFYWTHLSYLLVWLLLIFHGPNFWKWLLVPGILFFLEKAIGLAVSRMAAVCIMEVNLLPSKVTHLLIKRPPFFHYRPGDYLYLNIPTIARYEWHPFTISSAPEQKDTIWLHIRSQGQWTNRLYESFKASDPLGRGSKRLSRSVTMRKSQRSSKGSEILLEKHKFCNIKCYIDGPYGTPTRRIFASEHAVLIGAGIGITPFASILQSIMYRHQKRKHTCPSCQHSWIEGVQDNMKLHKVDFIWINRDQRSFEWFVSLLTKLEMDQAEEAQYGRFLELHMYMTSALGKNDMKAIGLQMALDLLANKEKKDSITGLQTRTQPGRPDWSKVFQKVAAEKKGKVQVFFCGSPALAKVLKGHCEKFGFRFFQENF

## CO[C@H]1O[C@H](CO)[C@@H](OC(=O)Nc2ccc3c(c2)OCO3)[C@H](OC(=O)Nc2ccc3c(c2)OCO3)[C@H]1OC(=O)Nc1ccc2c(c1)OCO2
[1]
  composite z-score: 0.158
[2]
  z-score: -1.2 (inactive)
[3]
  z-score: -0.416 (inactive)
[4]
  z-score: 1.05 (inactive)
[5]
  z-score: -0.808 (inactive)
[6]
  composite z-score: 0.697
[7]
  composite z-score: 0.297
[8]
  composite z-score: 0.713
[9]
  composite z-score: 1.74
[10]
  composite z-score: 0.942
[11]
  z-score: 0.164 (inactive)
[12]
  composite z-score: 0.457
[13]
  z-score: 6.86 (inactive)
[14]
  z-score: 1.04 (inactive)
[15]
  z-score: 0.608 (inactive)
[16]
  z-score: 0.519 (inactive)
[17]
  z-score: -0.489
[18]
  z-score: -1.44 (inactive)
[19]
  z-score: -0.847 (inactive)
[20]
  z-score: -1.69

## O=C1O[C@H](c2ccccc2)[C@H](c2ccccc2)N2[C@H]1[C@@H](C(=O)Nc1nc3ccccc3s1)[C@]1(C(=O)Nc3ccc(C#CC4=CCCCC4)cc31)[C@H]2c1ccc(OCCO)cc1
[1]
  composite z-score: 0.706
[2]
  z-score: -1.3 (inactive)
[3]
  z-score: -0.711 (inactive)
[4]
  z-score: 0.128 (inactive)
[5]
  z-score: 0.205 (inactive)
[6]
  composite z-score: 1.73
[7]
  composite z-score: 0.417
[8]
  composite z-score: 0.0608
[9]
  composite z-score: 0.407
[10]
  composite z-score: 0.598
[11]
  z-score: -0.199 (inactive)
[12]
  composite z-score: 0.46
[13]
  z-score: 2.54 (inactive)
[14]
  z-score: 1.62 (inactive)
[15]
  z-score: 1.44 (inactive)
[16]
  z-score: 1.2 (inactive)
[17]
  z-score: -0.686
[18]
  z-score: 1.92 (inactive)
[19]
  z-score: 0.266 (inactive)
[20]
  z-score: 0.0146

## O=C1NC(=O)C2C1C=CC(C(O)c1cccs1)N2Nc1ccccn1 (stereo not given)
[1]
  composite z-score: 0.0343
[2]
  z-score: 0.847 (inactive)
[3]
  z-score: -1.39 (inactive)
[4]
  z-score: -0.712 (inactive)
[5]
  z-score: -1.04 (inactive)
[6]
  composite z-score: -0.0099
[7]
  composite z-score: -0.214
[8]
  composite z-score: 0.484
[9]
  composite z-score: 0.244
[10]
  composite z-score: -0.0541
[11]
  z-score: 0.218 (inactive)
[12]
  composite z-score: -0.0035
[13]
  z-score: 0.624 (inactive)
[14]
  z-score: 0.253 (inactive)
[15]
  z-score: -0.285 (inactive)
[16]
  z-score: 0.853 (inactive)
[17]
  z-score: -0.726
[18]
  z-score: 0.659 (inactive)
[19]
  z-score: -1.32 (inactive)
[20]
  z-score: -0.795

## CN1C(=O)C2C=CC(C(O)C(C)(C)C)N(Nc3ccccc3)C2C1=O (stereo not given)
[1]
  composite z-score: 0.04
[2]
  z-score: 1.07 (inactive)
[3]
  z-score: -0.101 (inactive)
[4]
  z-score: 0.24 (inactive)
[5]
  z-score: 0.124 (inactive)
[6]
  composite z-score: 0.0034
[7]
  composite z-score: -0.157
[8]
  composite z-score: 0.392
[9]
  composite z-score: -0.419
[10]
  composite z-score: -0.624
[11]
  z-score: -1.06 (inactive)
[12]
  composite z-score: -0.0838
[13]
  z-score: 0.931 (inactive)
[14]
  z-score: 1.05 (inactive)
[15]
  z-score: 0.156 (inactive)
[16]
  z-score: 1.12 (inactive)
[17]
  z-score: -1.04
[18]
  z-score: -1.09 (inactive)
[19]
  z-score: -3.48 (inactive)
[20]
  z-score: -1.54

— PubChem BioAssay
